How the values were obtained:
Assay in all cases: PBM binding z-score (relative to random genomic background probes); higher = stronger binding; sequences stand for … in GC…GCGATTGACAGCGTAGAATGAAGG
[1] = tested on: RARb homodimer (NR concentration 270 nM)
Procedure, shortened: (§1)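 Binding buffer was PBS pH 7.4 with 2% milk, 0.02% Triton X-100, 1 mM DTT, 0.2 mg/mL BSA and 0.4 mg/ml salmon testes DNA. In it, ligand-free nuclear receptor dimers were incubated 1 h on custom Agilent 4×180K protein-binding microarrays carrying double-stranded probes. Antibodies against each partner (one per run) detected binding, and z-scores were calculated against random background probes after regression normalization of scanned fluorescence.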

[2] = tested on: RARg:RXRa (NR concentration 270 nM, RXRa partner concentration 90 nM)
Procedure, shortened: as §1

[3] = tested on: RARg homodimer (NR concentration 270 nM)
Procedure, shortened: as §1

[4] = tested on: RXRa DBDmut IVT, anti-RXR (DBD mutation: RXRa K156A/R161A, NR concentration 90 nM)
Procedure, shortened: as §1

[5] = tested on: RXRa homodimer (NR concentration 180 nM)
Procedure, shortened: as §1

[6] = tested on: THRa:RXRa (NR concentration 90 nM, RXRa partner concentration 90 nM)
Procedure, shortened: as §1

[7] = tested on: THRa homodimer (NR concentration 90 nM)
Procedure, shortened: as §1

[8] = tested on: VDR homodimer (NR concentration 270 nM)
Procedure, shortened: as §1

| Sequence | PBM binding z-score [1] | PBM binding z-score [2] | PBM binding z-score [3] | PBM binding z-score [4] | PBM binding z-score [5] | PBM binding z-score [6] | PBM binding z-score [7] | PBM binding z-score [8] |
| --- | --- | --- | --- | --- | --- | --- | --- | --- |
| CTAACTAGGTCACAGAGGTCAAAGTCCGTGCGTA | 5.46 | 7.35 | 7.81 | 3.52 | 7.99 | 4.64 | 3.13 | 7.07 |
| TCGAGTAGGTTACGGGGACATTCAGGGATGAAGA | 1.42 | 1.26 | 1.01 | 0.561 | 1.09 | 2.77 | 1.57 | 1.1 |
| TCGAGTAGGTTACGGAGGCATTCAGGGATGAAGA | 0.171 | 0.578 | 0.4 | -0.134 | 0.833 | 1.1 | -0.655 | -0.549 |
| CTATGTAGGTTAAGGGGGTCAATCAGTTTGAAAG | 3.94 | 5.13 | 4.33 | 1.67 | 5.67 | 3.81 | 1.49 | 4.34 |
| TAGCCTAGGTCAGATCGGGGCAGTATACGCTATA | 2.27 | 2.87 | 3.83 | -0.173 | 1.6 | 4.07 | 0.0921 | 0.0728 |
| TCTAGTTGGTCACGGAGGTCACACGCGACGGGTA | 4.41 | 4.66 | 4.95 | 1.4 | 4.97 | 3.67 | 2.4 | 3.43 |
| ATAGGTAGGTTAGGGTCATTCAGAAAGTAGGGAA | 3.99 | 4.32 | 4.06 | 2.36 | 5.28 | 4.76 | 3.77 | 4.51 |
| CCGAGTAGGTTACGAGAGGGCATTCAGTGCGAAT | 1.65 | 1.75 | 1.42 | 0.522 | 1.39 | 3.76 | -0.738 | 2.06 |
| CCGAGTAGGTTCCGAGGGGGCATTCAGTGCGAAT | 1.62 | 1.66 | 1.02 | 1.42 | 1.12 | 2.38 | 1.1 | 3.91 |
| AGTCAAAGTTCATCTGGGTAACGTAAGATATGCT | 4.07 | 5.32 | 5.48 | 4.78 | 4.42 | 2.82 | 0.135 | 4.81 |
| ATCTCTAGGTAAATGTTCAGTGAATCCCGAGGAT | -0.29 | 0.459 | 0.485 | -0.155 | 0.162 | 0.097 | 0.171 | -0.0904 |
| CCGAGTAGGTAACGAGGGGGCATTCAGTGCGAAT | 1.62 | 1.9 | 1.27 | 0.932 | 1.21 | 2.73 | 0.519 | 3.01 |
| CGAACTAGGTCAAAGGACAGTTAAAGGCGACGTA | 3.01 | 4.13 | 4.51 | 1.67 | 3.1 | 2.49 | 0.41 | 0.768 |

Source: the supplement of paper PMC6555819
